Laboratory results published in PMC7862700, “An all-to-all approach to the identification of sequence-specific readers for epigenetic DNA modifications on cytosine”.

Key:
Experiment in all cases: DAPPL (digital affinity profiling via proximity ligation, sequencing); 10 mM Tris-HCl pH 7.5, 50 mM NaCl, 1 mM DTT, 4% glycerol, room temperature, 30 min; GST-TFs on glutathione beads, 16-mer random dsDNA library, 0.1% formaldehyde crosslink after washing; high values mean tight binding
Conditions in all cases: protein: recombinant; tags: N-terminal GST; dsDNA, one strand shown
[1] = molecular target: T1, ELK1 (Homo sapiens, UniProt P19419 1-428)
T1 sequence: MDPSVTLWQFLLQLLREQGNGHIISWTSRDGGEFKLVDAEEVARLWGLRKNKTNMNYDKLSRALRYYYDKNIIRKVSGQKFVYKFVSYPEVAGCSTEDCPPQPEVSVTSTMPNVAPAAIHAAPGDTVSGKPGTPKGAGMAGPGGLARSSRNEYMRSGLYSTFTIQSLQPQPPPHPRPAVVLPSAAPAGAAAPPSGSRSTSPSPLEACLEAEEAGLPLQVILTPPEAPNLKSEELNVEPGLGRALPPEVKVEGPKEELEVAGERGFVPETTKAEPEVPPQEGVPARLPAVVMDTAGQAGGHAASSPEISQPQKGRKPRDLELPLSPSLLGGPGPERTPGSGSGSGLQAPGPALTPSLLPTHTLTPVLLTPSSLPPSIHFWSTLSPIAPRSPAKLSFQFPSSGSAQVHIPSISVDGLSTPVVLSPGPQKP
Method in brief: (§1)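 Yeast served to express human transcription factors as GST fusions, which were then captured on glutathione beads and labelled with DNA barcodes. Pooled with a tag-only sample, they were incubated with 200 nmole of a 16-mer random double-stranded DNA library for 30 min at room temperature in Tris/NaCl/DTT/glycerol buffer, washed, crosslinked with 0.1% formaldehyde, ligated by proximity, amplified by PCR and sequenced. Dividing each hexamer's read frequency for a factor by its frequency for the tag-only sample gives the binding signal.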

[2] = molecular target: T2, GABPA (Homo sapiens, UniProt Q06546 1-454)
T2 sequence: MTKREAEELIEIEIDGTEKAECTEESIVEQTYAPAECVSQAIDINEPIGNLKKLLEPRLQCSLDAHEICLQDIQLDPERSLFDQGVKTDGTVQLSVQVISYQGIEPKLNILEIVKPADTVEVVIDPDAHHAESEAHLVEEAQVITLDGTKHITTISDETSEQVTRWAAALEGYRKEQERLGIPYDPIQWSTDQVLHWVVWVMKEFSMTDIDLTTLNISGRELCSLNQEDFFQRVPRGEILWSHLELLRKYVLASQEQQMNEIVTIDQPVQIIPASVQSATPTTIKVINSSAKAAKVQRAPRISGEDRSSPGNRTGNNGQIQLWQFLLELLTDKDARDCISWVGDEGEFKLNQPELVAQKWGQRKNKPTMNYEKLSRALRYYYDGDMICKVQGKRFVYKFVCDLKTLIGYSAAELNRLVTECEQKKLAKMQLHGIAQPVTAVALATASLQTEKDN
Method in brief: as §1

[3] = molecular target: T3, ERG (Homo sapiens, UniProt P11308 1-479)
T3 sequence: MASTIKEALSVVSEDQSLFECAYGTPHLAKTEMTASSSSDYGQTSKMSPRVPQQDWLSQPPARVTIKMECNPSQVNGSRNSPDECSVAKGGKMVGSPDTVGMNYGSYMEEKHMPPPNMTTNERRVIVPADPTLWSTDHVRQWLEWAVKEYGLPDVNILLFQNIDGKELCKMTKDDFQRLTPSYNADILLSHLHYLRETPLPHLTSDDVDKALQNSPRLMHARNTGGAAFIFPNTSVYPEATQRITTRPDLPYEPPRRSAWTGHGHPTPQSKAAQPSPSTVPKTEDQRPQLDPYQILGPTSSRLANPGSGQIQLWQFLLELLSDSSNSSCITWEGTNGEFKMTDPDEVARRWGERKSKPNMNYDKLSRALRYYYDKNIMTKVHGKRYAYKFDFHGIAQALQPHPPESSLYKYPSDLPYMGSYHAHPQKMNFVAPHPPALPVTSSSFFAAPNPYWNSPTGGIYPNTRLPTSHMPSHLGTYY
Method in brief: as §1

[4] = molecular target: ELF1 (Homo sapiens, UniProt P32519 1-619)
Chain of ELF1 (P32519 whole entry): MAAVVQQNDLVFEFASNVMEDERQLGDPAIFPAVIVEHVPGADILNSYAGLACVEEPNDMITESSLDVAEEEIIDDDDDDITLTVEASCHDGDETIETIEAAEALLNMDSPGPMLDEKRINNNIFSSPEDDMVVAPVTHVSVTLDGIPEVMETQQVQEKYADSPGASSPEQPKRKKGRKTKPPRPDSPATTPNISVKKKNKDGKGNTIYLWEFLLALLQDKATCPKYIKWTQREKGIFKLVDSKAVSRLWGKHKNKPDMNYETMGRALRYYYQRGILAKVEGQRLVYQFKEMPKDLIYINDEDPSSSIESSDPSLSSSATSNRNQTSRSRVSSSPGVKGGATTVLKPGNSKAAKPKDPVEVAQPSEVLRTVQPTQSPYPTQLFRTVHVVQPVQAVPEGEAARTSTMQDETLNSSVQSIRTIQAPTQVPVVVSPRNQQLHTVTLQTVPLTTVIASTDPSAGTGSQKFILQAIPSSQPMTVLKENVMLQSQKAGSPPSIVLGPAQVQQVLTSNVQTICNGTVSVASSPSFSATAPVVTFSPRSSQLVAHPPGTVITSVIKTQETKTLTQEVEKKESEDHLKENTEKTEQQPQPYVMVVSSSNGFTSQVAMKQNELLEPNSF
Method in brief: as §1

[5] = molecular target: T4, EHF (Homo sapiens, UniProt Q9NZC4 1-300)
T4 sequence: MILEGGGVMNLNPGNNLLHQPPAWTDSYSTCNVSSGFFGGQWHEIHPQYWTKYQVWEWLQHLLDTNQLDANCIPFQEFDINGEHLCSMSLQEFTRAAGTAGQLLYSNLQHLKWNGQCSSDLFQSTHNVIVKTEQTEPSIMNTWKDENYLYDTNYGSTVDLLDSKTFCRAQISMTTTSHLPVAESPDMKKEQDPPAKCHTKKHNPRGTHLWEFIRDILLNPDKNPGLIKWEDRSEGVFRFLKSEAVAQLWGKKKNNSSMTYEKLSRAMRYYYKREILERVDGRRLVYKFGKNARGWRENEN
Method in brief: as §1

[6] = molecular target: SPIB (Homo sapiens, UniProt Q01892 1-262)
Chain of SPIB (Q01892 whole entry): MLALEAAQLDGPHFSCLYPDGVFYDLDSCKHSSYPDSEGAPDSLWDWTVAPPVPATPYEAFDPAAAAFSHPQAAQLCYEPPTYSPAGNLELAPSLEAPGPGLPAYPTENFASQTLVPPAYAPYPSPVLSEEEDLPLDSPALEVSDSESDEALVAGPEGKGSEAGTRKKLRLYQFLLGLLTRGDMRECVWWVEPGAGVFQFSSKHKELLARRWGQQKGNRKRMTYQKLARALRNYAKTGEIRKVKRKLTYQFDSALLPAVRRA
Method in brief: as §1

[7] = molecular target: T5, FEV (Homo sapiens, UniProt Q99581 1-238)
T5 sequence: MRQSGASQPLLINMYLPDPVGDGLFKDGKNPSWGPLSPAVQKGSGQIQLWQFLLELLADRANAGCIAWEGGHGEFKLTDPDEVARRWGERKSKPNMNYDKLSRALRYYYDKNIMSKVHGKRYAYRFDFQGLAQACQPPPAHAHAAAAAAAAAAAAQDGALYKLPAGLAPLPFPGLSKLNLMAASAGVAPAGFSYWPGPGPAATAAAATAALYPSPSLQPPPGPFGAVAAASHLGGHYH
Method in brief: as §1

[8] = molecular target: ETV5 (Homo sapiens, UniProt P41161 1-510)
Chain of ETV5 (P41161 whole entry): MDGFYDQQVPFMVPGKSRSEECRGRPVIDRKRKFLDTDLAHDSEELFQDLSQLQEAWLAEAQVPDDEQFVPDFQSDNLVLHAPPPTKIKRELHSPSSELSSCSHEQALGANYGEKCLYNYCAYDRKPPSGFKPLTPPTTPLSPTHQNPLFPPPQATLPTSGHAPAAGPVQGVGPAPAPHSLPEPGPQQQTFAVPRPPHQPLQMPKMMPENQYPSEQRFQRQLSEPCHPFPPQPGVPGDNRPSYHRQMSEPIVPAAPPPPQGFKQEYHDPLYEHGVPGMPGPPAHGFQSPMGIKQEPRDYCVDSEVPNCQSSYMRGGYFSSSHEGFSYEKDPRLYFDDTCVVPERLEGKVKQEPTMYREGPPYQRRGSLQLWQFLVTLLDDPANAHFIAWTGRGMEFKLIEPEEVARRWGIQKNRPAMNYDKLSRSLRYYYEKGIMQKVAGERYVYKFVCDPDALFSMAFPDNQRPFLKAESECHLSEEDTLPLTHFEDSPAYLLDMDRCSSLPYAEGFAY
Method in brief: as §1

[9] = molecular target: ELF4 (Homo sapiens, UniProt Q99607 1-663)
Chain of ELF4 (Q99607 whole entry): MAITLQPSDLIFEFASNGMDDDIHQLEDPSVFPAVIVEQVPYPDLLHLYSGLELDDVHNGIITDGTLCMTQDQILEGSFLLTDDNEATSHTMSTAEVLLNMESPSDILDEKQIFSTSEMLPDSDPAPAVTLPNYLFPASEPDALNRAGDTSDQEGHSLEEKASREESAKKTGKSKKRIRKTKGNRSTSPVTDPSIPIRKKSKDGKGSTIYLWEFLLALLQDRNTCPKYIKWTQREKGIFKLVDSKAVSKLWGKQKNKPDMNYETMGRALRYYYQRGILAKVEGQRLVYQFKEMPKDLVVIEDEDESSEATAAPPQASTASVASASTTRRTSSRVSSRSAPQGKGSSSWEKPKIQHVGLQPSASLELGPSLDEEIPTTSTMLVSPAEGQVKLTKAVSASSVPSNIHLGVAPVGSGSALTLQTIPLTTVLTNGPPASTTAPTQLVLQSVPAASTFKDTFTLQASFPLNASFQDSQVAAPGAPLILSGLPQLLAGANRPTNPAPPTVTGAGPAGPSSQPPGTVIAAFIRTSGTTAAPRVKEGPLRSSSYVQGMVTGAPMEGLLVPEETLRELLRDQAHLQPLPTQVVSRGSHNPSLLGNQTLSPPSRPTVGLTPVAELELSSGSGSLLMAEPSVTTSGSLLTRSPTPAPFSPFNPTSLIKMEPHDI
Method in brief: as §1

[10] = molecular target: T6, ELK4 (Homo sapiens, UniProt P28324-2 1-405)
T6 sequence: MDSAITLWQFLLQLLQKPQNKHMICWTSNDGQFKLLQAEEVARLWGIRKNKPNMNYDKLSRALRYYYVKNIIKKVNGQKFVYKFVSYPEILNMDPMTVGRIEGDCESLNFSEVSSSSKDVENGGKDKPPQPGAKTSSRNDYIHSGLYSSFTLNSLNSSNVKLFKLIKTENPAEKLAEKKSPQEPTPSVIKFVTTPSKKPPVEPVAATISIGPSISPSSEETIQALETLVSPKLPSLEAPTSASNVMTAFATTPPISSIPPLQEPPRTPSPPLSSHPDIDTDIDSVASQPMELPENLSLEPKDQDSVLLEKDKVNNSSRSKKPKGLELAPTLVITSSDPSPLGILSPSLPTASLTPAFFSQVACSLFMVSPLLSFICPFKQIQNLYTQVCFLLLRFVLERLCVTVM
Method in brief: as §1

[11] = molecular target: T7, ETV2 (Homo sapiens, UniProt O00321 1-342)
T7 sequence: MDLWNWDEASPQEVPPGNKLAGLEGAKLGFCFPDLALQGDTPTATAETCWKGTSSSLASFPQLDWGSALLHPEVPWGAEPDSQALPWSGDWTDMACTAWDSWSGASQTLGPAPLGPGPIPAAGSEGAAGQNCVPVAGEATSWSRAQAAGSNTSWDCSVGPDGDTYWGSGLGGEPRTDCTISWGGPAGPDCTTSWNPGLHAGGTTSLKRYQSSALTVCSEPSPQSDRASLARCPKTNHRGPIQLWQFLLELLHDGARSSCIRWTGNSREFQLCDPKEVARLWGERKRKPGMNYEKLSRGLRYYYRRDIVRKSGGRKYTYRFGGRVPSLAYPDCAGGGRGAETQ
Method in brief: as §1

[12] = molecular target: T8, ELF3 (Homo sapiens, UniProt P78545 1-371)
T8 sequence: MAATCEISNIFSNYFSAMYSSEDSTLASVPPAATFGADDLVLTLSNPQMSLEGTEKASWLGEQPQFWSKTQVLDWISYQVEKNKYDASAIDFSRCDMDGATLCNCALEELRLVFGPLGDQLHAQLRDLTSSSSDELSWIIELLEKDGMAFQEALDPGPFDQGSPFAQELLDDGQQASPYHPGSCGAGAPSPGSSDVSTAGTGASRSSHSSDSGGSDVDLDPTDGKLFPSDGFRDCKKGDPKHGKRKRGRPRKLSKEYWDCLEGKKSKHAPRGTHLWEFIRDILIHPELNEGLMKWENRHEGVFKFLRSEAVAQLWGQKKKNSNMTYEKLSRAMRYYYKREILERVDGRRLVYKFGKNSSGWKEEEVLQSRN
Method in brief: as §1

[13] = molecular target: ETV1 (Homo sapiens, UniProt P50549 1-477)
Chain of ETV1 (P50549 whole entry): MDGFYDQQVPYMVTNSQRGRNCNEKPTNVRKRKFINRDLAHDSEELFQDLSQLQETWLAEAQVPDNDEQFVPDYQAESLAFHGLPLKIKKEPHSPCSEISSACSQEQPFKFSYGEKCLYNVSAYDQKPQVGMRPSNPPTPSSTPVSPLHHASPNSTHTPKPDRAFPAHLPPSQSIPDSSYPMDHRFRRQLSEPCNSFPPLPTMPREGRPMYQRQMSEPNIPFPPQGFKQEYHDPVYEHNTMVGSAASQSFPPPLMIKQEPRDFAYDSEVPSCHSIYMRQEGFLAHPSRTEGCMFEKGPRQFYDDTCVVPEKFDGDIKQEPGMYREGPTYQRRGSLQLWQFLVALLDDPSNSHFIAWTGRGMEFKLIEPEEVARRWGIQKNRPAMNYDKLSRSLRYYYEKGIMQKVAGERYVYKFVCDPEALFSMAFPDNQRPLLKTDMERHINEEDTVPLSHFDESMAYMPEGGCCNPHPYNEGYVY
Method in brief: as §1

[14] = molecular target: T9, ETV3L (Homo sapiens, UniProt Q6ZN32 1-361)
T9 sequence: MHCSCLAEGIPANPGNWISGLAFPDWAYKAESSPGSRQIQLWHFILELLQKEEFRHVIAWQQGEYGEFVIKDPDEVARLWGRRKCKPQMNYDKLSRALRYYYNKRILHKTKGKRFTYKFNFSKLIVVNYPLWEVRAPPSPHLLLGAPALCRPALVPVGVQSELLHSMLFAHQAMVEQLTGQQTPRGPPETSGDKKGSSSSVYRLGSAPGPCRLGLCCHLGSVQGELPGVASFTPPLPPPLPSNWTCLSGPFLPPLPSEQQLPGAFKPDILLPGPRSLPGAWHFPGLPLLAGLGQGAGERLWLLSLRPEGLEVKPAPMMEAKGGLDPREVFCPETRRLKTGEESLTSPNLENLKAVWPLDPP
Method in brief: as §1

[15] = molecular target: T10, ETS2 (Homo sapiens, UniProt P15036 1-469)
T10 sequence: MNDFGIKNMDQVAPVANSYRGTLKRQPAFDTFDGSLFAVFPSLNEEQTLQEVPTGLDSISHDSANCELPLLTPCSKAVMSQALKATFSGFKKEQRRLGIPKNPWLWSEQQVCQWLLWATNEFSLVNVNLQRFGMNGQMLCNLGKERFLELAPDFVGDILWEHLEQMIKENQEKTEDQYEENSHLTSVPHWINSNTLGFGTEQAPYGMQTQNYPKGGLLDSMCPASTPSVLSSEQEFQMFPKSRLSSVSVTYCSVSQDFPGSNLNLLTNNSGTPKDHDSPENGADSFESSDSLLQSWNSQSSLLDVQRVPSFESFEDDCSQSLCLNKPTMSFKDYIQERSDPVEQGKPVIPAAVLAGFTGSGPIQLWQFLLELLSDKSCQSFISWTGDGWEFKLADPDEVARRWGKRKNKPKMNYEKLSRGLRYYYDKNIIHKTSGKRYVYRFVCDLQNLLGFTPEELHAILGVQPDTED
Method in brief: as §1

[16] = molecular target: T11, SPDEF (Homo sapiens, UniProt O95238 1-335)
T11 sequence: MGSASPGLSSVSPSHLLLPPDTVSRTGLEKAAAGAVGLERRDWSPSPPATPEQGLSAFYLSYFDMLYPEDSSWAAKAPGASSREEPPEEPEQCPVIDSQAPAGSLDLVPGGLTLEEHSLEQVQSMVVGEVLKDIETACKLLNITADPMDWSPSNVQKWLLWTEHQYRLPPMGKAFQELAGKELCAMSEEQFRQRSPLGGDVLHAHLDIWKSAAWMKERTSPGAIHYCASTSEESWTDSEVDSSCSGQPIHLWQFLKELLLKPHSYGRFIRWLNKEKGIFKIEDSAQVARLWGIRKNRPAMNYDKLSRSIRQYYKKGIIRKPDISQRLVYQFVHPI
Method in brief: as §1

[17] = molecular target: T12, ETV7 (Homo sapiens, UniProt Q9Y603 1-341)
T12 sequence: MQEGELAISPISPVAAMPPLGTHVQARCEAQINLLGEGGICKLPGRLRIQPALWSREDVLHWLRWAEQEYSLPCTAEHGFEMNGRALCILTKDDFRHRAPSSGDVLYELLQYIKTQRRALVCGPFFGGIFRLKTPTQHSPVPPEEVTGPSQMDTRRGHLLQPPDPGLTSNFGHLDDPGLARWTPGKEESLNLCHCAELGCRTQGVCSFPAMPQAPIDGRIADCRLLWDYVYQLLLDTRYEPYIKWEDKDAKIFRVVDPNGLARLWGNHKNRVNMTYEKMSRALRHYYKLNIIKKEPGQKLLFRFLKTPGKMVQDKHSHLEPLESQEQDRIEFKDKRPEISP
Method in brief: as §1

[18] = molecular target: T13, ETV3 (Homo sapiens, UniProt P41162-2 1-143)
T13 sequence: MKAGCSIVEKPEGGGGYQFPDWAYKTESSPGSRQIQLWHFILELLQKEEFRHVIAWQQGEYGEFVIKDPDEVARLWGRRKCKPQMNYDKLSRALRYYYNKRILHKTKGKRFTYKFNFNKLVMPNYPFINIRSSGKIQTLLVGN
Method in brief: as §1

[19] = molecular target: ETV6 (Homo sapiens, UniProt P41212 1-452)
Chain of ETV6 (P41212 whole entry): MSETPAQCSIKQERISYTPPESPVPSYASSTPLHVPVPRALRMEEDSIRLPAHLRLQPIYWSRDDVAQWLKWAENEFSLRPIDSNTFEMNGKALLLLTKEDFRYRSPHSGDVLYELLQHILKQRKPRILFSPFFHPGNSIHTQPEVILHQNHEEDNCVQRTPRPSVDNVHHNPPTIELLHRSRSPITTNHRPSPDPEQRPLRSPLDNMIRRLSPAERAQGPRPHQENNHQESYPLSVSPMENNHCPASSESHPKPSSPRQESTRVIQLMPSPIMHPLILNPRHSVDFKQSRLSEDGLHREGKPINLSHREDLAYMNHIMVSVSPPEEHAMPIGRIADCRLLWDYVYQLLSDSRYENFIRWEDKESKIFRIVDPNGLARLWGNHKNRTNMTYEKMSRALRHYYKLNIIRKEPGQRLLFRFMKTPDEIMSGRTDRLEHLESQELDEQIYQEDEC
Method in brief: as §1

CGCCTG
binding signal [1]: 1.17 fold enrichment (6-mer frequency, TF over GST control) | binding signal [2]: 1.08 fold enrichment (6-mer frequency, TF over GST control) | binding signal [3]: 1.15 fold enrichment (6-mer frequency, TF over GST control) | binding signal [4]: 1.12 fold enrichment (6-mer frequency, TF over GST control) | binding signal [5]: 1.11 fold enrichment (6-mer frequency, TF over GST control) | binding signal [6]: 1.07 fold enrichment (6-mer frequency, TF over GST control) | binding signal [7]: 1.08 fold enrichment (6-mer frequency, TF over GST control) | binding signal [8]: 1.18 fold enrichment (6-mer frequency, TF over GST control) | binding signal [9]: 1.05 fold enrichment (6-mer frequency, TF over GST control) | binding signal [10]: 1.17 fold enrichment (6-mer frequency, TF over GST control) | binding signal [11]: 1.01 fold enrichment (6-mer frequency, TF over GST control) | binding signal [12]: 1.19 fold enrichment (6-mer frequency, TF over GST control) | binding signal [13]: 1.09 fold enrichment (6-mer frequency, TF over GST control) | binding signal [14]: 1.1 fold enrichment (6-mer frequency, TF over GST control) | binding signal [15]: 1.12 fold enrichment (6-mer frequency, TF over GST control) | binding signal [16]: 1.03 fold enrichment (6-mer frequency, TF over GST control) | binding signal [17]: 1.01 fold enrichment (6-mer frequency, TF over GST control) | binding signal [18]: 1.06 fold enrichment (6-mer frequency, TF over GST control) | binding signal [19]: 1.14 fold enrichment (6-mer frequency, TF over GST control)
